# Pemphigus Ab inh: inhibitors of pemphigus antibody binding to DSG3, primary screen, biochemical, bead-based, flow cytometry, scFv-GFP | Desmoglein-3 (Homo sapiens), P32926 | DSG3-coupled beads, scFv-anti-DSG3-GFP binding; hits give low values | binding (percent of control), % at 10 µM | 310,000 compounds, 0.48% hits | AID 588358, 2011;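 active = binding more than 3 SD below its plate's average and above zero; inconclusive = below that plate limit but binding exactly zero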;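 note: hits lower antibody fragment binding to DSG3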
# Target sequence (P32926 whole entry, looked up, the tested form may be a part): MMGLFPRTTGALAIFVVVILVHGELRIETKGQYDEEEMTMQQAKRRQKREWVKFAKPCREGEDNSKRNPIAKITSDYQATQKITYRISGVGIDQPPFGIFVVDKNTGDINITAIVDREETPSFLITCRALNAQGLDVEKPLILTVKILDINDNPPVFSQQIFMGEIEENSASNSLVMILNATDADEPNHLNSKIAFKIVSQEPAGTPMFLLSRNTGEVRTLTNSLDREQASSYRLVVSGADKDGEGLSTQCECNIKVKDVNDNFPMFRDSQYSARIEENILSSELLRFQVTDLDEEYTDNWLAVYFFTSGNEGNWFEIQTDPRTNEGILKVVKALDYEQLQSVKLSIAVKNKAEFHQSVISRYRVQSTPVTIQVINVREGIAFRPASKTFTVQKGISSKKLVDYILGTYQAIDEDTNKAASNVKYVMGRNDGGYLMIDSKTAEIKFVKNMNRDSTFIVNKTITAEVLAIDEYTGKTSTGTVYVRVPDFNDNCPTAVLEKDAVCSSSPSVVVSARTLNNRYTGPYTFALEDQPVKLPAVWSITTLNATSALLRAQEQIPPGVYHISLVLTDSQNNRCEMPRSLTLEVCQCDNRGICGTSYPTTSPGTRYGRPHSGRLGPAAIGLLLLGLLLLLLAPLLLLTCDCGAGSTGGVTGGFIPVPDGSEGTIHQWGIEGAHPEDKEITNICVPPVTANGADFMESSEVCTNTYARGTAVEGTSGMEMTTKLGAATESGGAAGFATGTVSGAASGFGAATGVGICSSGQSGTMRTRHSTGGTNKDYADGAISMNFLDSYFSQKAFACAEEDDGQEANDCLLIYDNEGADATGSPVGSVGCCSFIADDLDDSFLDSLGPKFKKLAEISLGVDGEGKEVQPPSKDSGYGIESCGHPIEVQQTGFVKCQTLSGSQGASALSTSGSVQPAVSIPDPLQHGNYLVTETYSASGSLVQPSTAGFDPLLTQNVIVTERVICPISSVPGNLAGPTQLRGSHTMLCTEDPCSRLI
# VLA-4 inh: inhibition in human VLA-4 binding assay, primary screen, VLA-4 allosteric modulator project, MLPCN library, flow cytometry, VLA-4 expressing cells; Integrin alpha-4 (Homo sapiens), P13612; ligand binding flow cytometry; inhibition, % (about 7 µM as worked out from the volumes in the protocol); 330,000 compounds, 0.2% hits; AID 2557, 2010; in the data active = inhibition above about 50%
# AI-2 QS mod: Vibrio harveyi AI-2 quorum sensing modulators, primary screen, JMH597 strain, luminescence/OD600 ratio. AID 2094, 2009. Vibrio harveyi JMH597 AI-2 luminescence/OD600 ratio, 9 h; hits give low values; strain lacks LuxN and CqsS sensors; 0 = neutral-control median. 300,000 compounds, 0.4% hits. activity change, % at 7.5 µM; in the data active = activity change below about -75%, passing the limit was not always enough; inconclusive = no clear call, values can overlap the other calls;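 note: luminescence divided by OD600 gain over 9 h not by final OD600 alone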
# NTR1 ag: agonists of human NTR1, primary screen, imaging, U2OS cells, beta-arrestin-GFP, high content | AID 493036, 2011 | NTR1-U2OS beta-arrestin-GFP spot imaging, agonist mode | activation, % at 20 µM | 330,000 compounds, 0.17% hits | Neurotensin receptor type 1 (Homo sapiens), P30989;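 active = activation at or above 40% of the spot to cytoplasm intensity ratio, with at least 20 cells analyzed; inconclusive = wells under 20 cells, flagged as cytotoxic or low count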
# NTR1 ag confirm: NTR1 agonists, single-dose retest, confirmation, imaging, U2OS cells, beta-arrestin-GFP, single concentration | shares compounds with NTR1 ag | NTR1-U2OS beta-arrestin-GFP translocation imaging | activation, % at 20 µM | 480 compounds, 38% hits;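 active = mean activation at 20 µM of at least 40%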
# Hits are given with their value; – = inactive; ? = inconclusive; · = not tested or not shown. Only some compounds are listed: those with a hit (about 1.1% of all), similar ones and a draw of the others.
SMILES,Pemphigus Ab inh,VLA-4 inh,AI-2 QS mod,NTR1 ag,NTR1 ag confirm
CC1N=C2c3ccccc3N=C(SCc3cc(=O)n4cc(Cl)ccc4n3)N2C1=O (stereo unspecified),·,–,–,52,–
CC(OC(=O)c1cccc(S(=O)(=O)N2CCCCCC2)c1)C(=O)Nc1ccc(S(N)(=O)=O)cc1 (stereo unspecified),–,–,–,–,·
COc1ccc(NC(=O)c2cc3ccccn3n2)cc1,–,–,–,–,·
Cc1cc(C)cc(OCC(O)CN2CCC(CN3C(=O)c4cccc5cccc(c45)C3=O)CC2)c1 (stereo unspecified),–,–,–,48,58
N#CC1=C(c2ccccc2)/C(=C/c2ccccc2)OC1=O,–,–,–,66,87
C[C@H](CO)N1C[C@H](C)[C@@H](CN(C)S(=O)(=O)c2ccccc2)Oc2c(NC(=O)Nc3ccc4c(c3)OCO4)cccc2C1=O,–,–,·,–,·
CCOc1ccc(OCC)c(NC(=O)C2CCN(S(=O)(=O)c3cccnc3)CC2)c1,–,–,–,–,·
O=C(Nc1ccc(Cl)cc1)c1nc[nH]c1C(=O)NCc1ccccc1,–,–,·,50,–
CN1C(=O)NC(=O)C1c1ccccc1 (stereo unspecified),–,·,·,·,·
CC1CCC(C(C)C)C(OCC(O)CNC(C)c2ccccc2)C1 (stereo unspecified),–,–,–,40,41
COc1ccc(/C=C/C(=O)c2ccc(C)c([N+](=O)[O-])c2)cc1O,–,–,–,43,–
O=C(N/N=C/c1ccc([N+](=O)[O-])s1)c1ccccc1Br,–,–,·,–,·
Cc1cc2ccccc2c(=O)n1CC(=O)Nc1ccc2c(c1)OCCO2,–,–,–,46,–
CCCCCc1cc(=O)oc2c(C(CCN3CCCC(C)C3)c3ccc(N(C)C)cc3)c(OC)cc(OC)c12 (stereo unspecified),–,–,–,51,53
COc1ccc(CNC(=O)COC(=O)c2cccn2C)cc1,–,–,·,–,·
CCn1nnnc1NC(=O)c1cccc(OC)c1,–,–,·,–,·
CNC(=O)C[C@H]1C(=O)N(c2ccccc2)C[C@@H]1C,–,·,·,·,·
O=C(CN1CCN(C(=O)c2ccc(-c3nc4ccccc4s3)o2)CC1)Nc1ccccc1Cl,–,·,·,48,–
COc1ccccc1-c1cn[nH]c1-c1ccc(OCc2ccc(F)cc2)cc1O,–,–,–,40,–
O=C(CSc1nnc(-c2ccccc2F)n1C1CC1)N1CCCC1,–,·,·,·,·
Cc1ccc(S(=O)(=O)NCC(=O)NCC(=O)NCCc2ccc(Cl)cc2)cc1C,–,·,·,·,·
CCCOC(=O)c1cccc(Nc2nc(-c3cccnc3)nc3ccccc23)c1,–,–,–,44,44
O=C(c1ccc(Cl)cc1)C(CN1CCCCC1)c1ccccc1 (stereo unspecified),–,–,–,50,60
Cc1[nH]c2ccccc2c1/C=N/Nc1ccccc1[N+](=O)[O-],–,–,–,40,–
CCCc1cc2nnc(SCC(=O)N(C)C3CCCCC3)n2c(N)n1,·,–,–,–,·
SMILES,Pemphigus Ab inh,VLA-4 inh,AI-2 QS mod,NTR1 ag,NTR1 ag confirm
O=C(/C=C\c1ccccc1OC(=O)c1ccccc1F)c1cc2ccccc2o1,–,–,–,67,74
CCOC(=O)/C=c1\s/c(=C\c2ccc3cc(OC)ccc3c2)c(=O)n1CC(=O)NCC1CCCO1 (stereo unspecified),–,–,–,52,45
Oc1ccc(/C=N/N2CCN(C3c4ccccc4-c4ccccc43)CC2)c(O)c1,–,–,–,43,–
COc1cccc(-c2nc(NC3CCCC3)c3ccccc3n2)c1O,?,–,–,60,–
COc1cc(C(=O)/C=C/c2cccnc2)c([N+](=O)[O-])cc1OC,–,–,–,42,47
O=C(CN1C(=O)c2ccccc2S1(=O)=O)Nc1cccc(S(=O)(=O)N2CCCCC2)c1,·,–,·,–,·
CC(C)c1ccc(Nc2nnc(SC3CCOC3=O)s2)cc1 (stereo unspecified),–,–,–,52,76
COc1ccc(-n2nc(C(=O)c3cccs3)cc(-c3nc4ccccc4[nH]3)c2=N)cc1,·,–,–,76,–
COc1cc(C(=O)N/N=C/c2ccc(OC(=O)c3ccccc3Cl)cc2)ccc1O,–,–,–,49,–
O=C(NCCCN1CCC(Cc2ccccc2)CC1)c1ccc2nc(N3CCOCC3)sc2c1,–,–,–,–,·
O=C(CNC(=O)c1ccco1)NCC(=O)OCc1ccc(Cl)cc1,–,–,·,–,·
Cc1cc(NS(=O)(=O)c2ccc(NC(=O)COc3cc(C)c(Cl)c(C)c3)cc2)no1,·,–,·,–,·
O=C(Nc1ccc(N2CCN(C(=O)c3ccccc3)CC2)cc1)c1cc2ccccc2o1,–,–,·,64,86
CCOC(=O)c1cc(C#N)c(N2CCN(C(=O)c3cccc(C(F)(F)F)c3)CC2)nc1C(F)(F)F,·,–,–,–,·
O=C(NCC(c1ccco1)N1CCCC1)c1ccc(Cl)c(S(=O)(=O)N2CCc3ccccc32)c1 (stereo unspecified),–,–,·,–,·
C[C@@H]1CN([C@H](C)CO)C(=O)c2cc(NS(=O)(=O)c3ccc(F)cc3)ccc2O[C@@H]1CN(C)Cc1ccc(Cl)c(Cl)c1,–,–,·,–,–
Oc1ccccc1/C=N/Nc1cc(N2CCCC2)nc(N2CCCC2)n1,–,–,–,40,–
O=C(Nc1ccc(N2CCN(Cc3ccccc3F)CC2)cc1)c1ccccc1[N+](=O)[O-],–,–,–,–,·
Cc1cccc(-n2nc(C(=O)c3ccco3)cc(-c3nc4ccccc4[nH]3)c2=N)c1,–,–,–,–,·
COC(=O)c1c(NC(=O)COC(=O)c2ccc(O)cc2)sc2c1CCCCC2,–,–,–,43,–
CCc1ccc(CCC(=O)Nc2ccc(C(=O)O)cc2)o1,–,–,–,–,·
O=[N+]([O-])c1ccc(-c2nc(Nc3cccc(O)c3)c3ccccc3n2)cc1,–,–,–,56,49
CCn1c(SCC(=O)O)nnc1-c1ccc(S(=O)(=O)N2CCCC2)cc1,–,–,–,–,·
CCCCCOC(=O)C1=C(C)Nc2nnnn2C1c1ccccc1Cl (stereo unspecified),–,–,–,58,–
Cc1ccc(S(=O)(=O)N(CCCO)CC(O)CON=C2c3ccccc3-c3ccccc32)cc1 (stereo unspecified),–,–,–,47,–
CC(=O)c1cccc(S(=O)(=O)NCC(C)(C)N2CCOCC2)c1,–,–,–,–,·
O=C1c2cccc3cccc(c23)C(=O)N1CC1CCN(CC(O)COc2ccc3ccccc3c2)CC1 (stereo unspecified),–,–,–,41,59

# Source: PubChem BioAssay (several laboratories)
